# Target: RABGEF1
# Assay: pooled miR-30 sensor sort-seq; sequence = guide strand
# Settings: shRNA
# Further: reference of the scale not given here.
row,Sequence,sensor-assay potency score (higher = more potent)
1,TTCTTTTCTTCAAACTTGGAGA,-0.783
2,TTCTTCAATGCTTAGATCCCTT,-0.412
3,TTGGCTTCATTCATGATCCTTT,0.202
4,TTGAATGGCAAGATCTTTCTTC,0.743
5,TTCACTGTGGTAACCTTGCGGG,-0.0581
6,TTATACATTTGCTTGACGCCTA,0.54
7,TTATCTTCTCGACTCTTTCTGG,-0.279

# Target: RAD18
# Assay: as above
# Settings: shRNA
row,Sequence,sensor-assay potency score (higher = more potent)
1,TATAAATAGAAAATCTATCTGT,0.122
2,TTTTGTGAACAGAACTTCTGAG,0.451
3,TAGAATTTAGCATCTTTCCTTG,-0.0135
4,TTCTGTGTCTTGAAGATCGTTT,0.506
5,TTTTCTTTTATCAACAACTCTG,0.0462
6,TTTATCAACAACTCTGATGTAG,1.04
7,TTTGTGAACAGAACTTCTGAGG,-0.395
8,TACTTTGACAGCAAGATTCTTT,0.474
9,TTTCCTTCTTCTCTTCGCGTGA,-0.0825
10,TTTTCTAGCCTGATCCACCAGA,-0.673
11,TTTCATTGAGTTTACTAGCTTC,0.211

# Target: RAD54L
# Assay: as above
# Settings: shRNA
row,Sequence,sensor-assay potency score (higher = more potent)
1,TTGACCATCTCGCCAGACCCGG,-1.03
2,TTAACAAAATGTACCAAGCTGA,-0.415
3,TCTTGTATAACTCAGTCTGAAG,-1.48
4,TTGATTGGTTAGCTGACTCAAA,-0.506
5,TTGTCTCAGAAACCTCTTGTAT,-1.26
6,TAGATATAGCAAGTCTTCTTTT,-1.02
7,TTGCACTCTGGACTCTGGCGTA,-0.761
8,TTCATGCTGACTGCTGTCCAGA,-1.19
9,TTACAAAGCTTCTTTAGCGAGG,-0.517
10,TTCTTTTGACCATCTCGCCAGA,-0.96
11,TTCTTAATGGACATCGTGCCAT,-0.43
12,TTCTTGATGATTTTCTCCCAGA,-0.985

# Target: RAD9A
# Assay: as above
# Settings: shRNA
row,Sequence,sensor-assay potency score (higher = more potent)
1,TTAATGAATCAATAGCAGCGTC,-0.585
2,TTTACAGTGACAGCCAGCTGGG,-1.03
3,TCAAGTTTGCTGACTCTGCAAA,-0.678
4,TGTGCTGTGAGCCTGGAGCTGA,-0.559
5,TTCATCAGGATCTTACAGCGCA,0.0418
6,TACAGTGACAGCCAGCTGGGGC,-0.774
7,TCACATCTAAGACACTGCCTGG,-0.534
8,TTCCTTAGGAAGGTGAGCCTGA,0.111
9,TCATTGGCAAAGTCGTCCGGGT,-0.913
10,TGAATCAATAGCAGCGTCCAGT,-0.732

# From the OligoGym collection
